This is part of a sample that, as a whole, favours compounds with a hit. Of some 79,000 tested, about 15% had one in any assay. A number with no mark means an inactive call. Active and inactive are the calls of the source. Cut-off read from the data, not from the text of the source: active = growth inhibition above about 70%; inactive = the rest.
Experiment: NCI Yeast Anticancer Drug Screen. Data for the rad50EPP+ strain (AID 151);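 note: 0% = growth of vehicle-treated control cultures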
Details: S. cerevisiae rad50 mutant strain, stronger effect = higher value
Experimental: Growth inhibition of yeast strains with defined genetic alterations is measured as a screen for potential anti-cancer activity. Selected strains with alterations in DNA damage repair or cell cycle control were exposed to compounds and growth inhibition was measured relative to vehicle treated controls. The strain used in this assay is rad50EPP+

SMILES	growth inhibition (at 1.2 µM)	growth inhibition (at 3.7 µM)	growth inhibition (at 11.0 µM)	growth inhibition (at 33.0 µM)	growth inhibition (at 100.0 µM)
CCCCOc1ccc2nc(C)cc(N=[N+]=[N-])c2c1	-1%	-3%	0%	10%	45%
CC(=O)Oc1ccc2c(c1)Cc1cc(N3C(=O)C=CC3=O)ccc1-2	81% (active)	96% (active)	98% (active)	97% (active)	92% (active)
CC(=O)/C=C/c1cccc([N+](=O)[O-])c1	3%	7%	29%	81% (active)	98% (active)
CCOP(=O)(OCC)/C(C#N)=C/c1ccc(-c2ccc(F)cc2F)o1	0%	1%	3%	0%	5%
O=C1NC(c2cccc(OCc3ccccc3)c2)Nc2ccccc21 (stereo not given)	-3%	10%	0%	6%	16%
Cc1ccnc2c(O)cccc12	-1%	98% (active)	99% (active)	99% (active)	99% (active)
O=C1C(=C2CCCC2)CCC1CN1CCCCC1 (stereo not given)	28%	36%	48%	80% (active)	94% (active)
CCCN=Cc1cc(Cc2ccc(O)c(C=NCCC)c2)ccc1O	27%	85% (active)	96% (active)	98% (active)	99% (active)
